Measured values: ChEMBL document CHEMBL1157539, “Thousands of chemical starting points for antimalarial lead identification” (Nature, 2010)

Experiments:
Type in all cases: functional
[1] = test system: Plasmodium falciparum; test: GSK_TCMDC: Inhibition of Plasmodium falciparum 3D7 in whole red blood cells, using parasite LDH activity as an index of growth. Test compounds present at 2uM
[2] = test system: Plasmodium falciparum; test: GSK_TCMDC: Inhibition of Plasmodium falciparum Dd2 in whole red blood cells, using parasite LDH activity as an index of growth. Test compounds present at 2uM
[3] = test system: HepG2; test: GSK_TCMDC: Percent inhibition of human HepG2 cell line. Test compounds present at 10uM.

Row | Compound | Inhibition [1] [%] | Inhibition [2] [%] | Inhibition [3] [%]
1 | COc1cccc(NC(=O)c2cc([N+](=O)[O-])ccc2NC(=O)CN2CCc3ccccc3C2)c1 | 100 | 37 | 5
2 | Cn1nc(-c2ccc(CN[C@@H]3CCc4ccc(O)cc43)cc2)c2cnc(NCCCN3CCCC3)nc21 | 100 | 61 | 8
3 | Br.C=CCN1Cc2c(O)cccc2C(c2ccc(O)c(O)c2)C1 (centres undefined) | 97 | 6 | 0
4 | CC(=O)Nc1ccc(OCCN(Cc2ccccc2OC(F)(F)F)c2ccc(C(F)(F)F)c(C#N)c2)c(Cl)c1 | 96 | 96 | 8
5 | CC[C@@H]([C@@H](CC(C)C)C(=O)N[C@@H](CCCCNC(=O)OCc1ccccc1)C(=O)Nc1ccccn1)N(O)C=O | 98 | 99 | 0
6 | FC(F)(F)c1ccc(CSc2ccc3nnc(-c4ccccn4)n3n2)cc1 | 95 | 54 | 0
7 | O=C(O)C(=O)O.Oc1c(CN2CCC(Cc3ccccc3)CC2)cc(Cl)c2cccnc12 | 96 | 94 | 49
8 | N#Cc1cc(C(=O)c2cc(Br)ccc2O)cn(C2CCCCC2)c1=O | 89 | 9 | 3
9 | Cc1cnccc1/C=C/c1cccc(OCCN2CCc3ccc(S(C)(=O)=O)cc3CC2)c1 | 93 | 80 | 9
10 | COc1cc(C(=O)NC2CC(C)(C)NC(C)(C)C2)ccc1-c1cc2cc(Cl)c(Cl)cc2[nH]1.O=C(O)C(F)(F)F | 99 | 31 | 41
11 | CS(=O)(=O)c1ccc(CCNCc2ccc(-c3ccc(CNC4CCN(Cc5ccccc5)CC4)cc3)nc2)cc1.O=C(O)C(F)(F)F | 100 | 100 | 32
12 | O=C(Nc1ccc(-c2cccc(-c3nc4cc(F)ccc4[nH]3)c2)cc1)Nc1ccsc1 | 100 | 51 | 34
13 | Oc1c(CN2CCCC(C(F)(F)F)C2)cc(Cl)c2ccccc12 (centres undefined) | 94 | 53 | 23
14 | CC(CCCCOCCc1ccccc1)NCC(O)c1cc(Cl)c(N)c(Cl)c1 (centres undefined) | 96 | 95 | 0
15 | CCOc1ccc(Cc2c(C)nc3nc(N)nc(N)c3c2C)cc1.Cl | 91 | 7 | 63
16 | COc1cc2c(cc1S(=O)(=O)c1ccc(NC(=O)c3ccc4ccccc4c3)cc1)CCN(C)CC2 | 99 | 28 | 2
17 | Cl.c1cc(CNC2Cc3ccccc3C2)cc(-c2cnc(N3CCNCC3)nc2)c1 | 93 | 65 | 43

Row | Compound | Inhibition [1] [%] | Inhibition [2] [%] | Inhibition [3] [%]
18 | C=CCc1cc(Br)ccc1OCCCOc1c(C)nc(N)nc1N.Cl | 94 | 96 | 56
19 | O=C(CNC(=O)c1ccc(O)cc1)Nc1cccc(-c2cccc(-c3nc4cc(C(F)(F)F)ccc4[nH]3)c2)c1 | 96 | 28 | 63
20 | Cn1cncc1C(=O)Nc1ccc(-c2ccc(-c3nc4cc(C(F)(F)F)ccc4[nH]3)cc2)cc1 | 100 | 33 | 24
21 | CCN(CC)CCN(Cc1ccc(-c2ccc(C(F)(F)F)cc2)cc1)C(=O)Cn1cc(Cc2cnn(C)c2)c(=O)nc1/C=C/c1ccc(F)cc1.O=C(O)C(O)C(O)C(=O)O | 96 | 91 | 6
22 | CC(C)NCc1ccc(-c2cccc(CN3CCC(c4ccccc4)CC3)c2)c(C(=O)NCC2CCCCC2)c1.O=C(O)C(F)(F)F | 98 | 76 | 42
23 | COc1cc(NC(=O)c2sc(-c3ccc(Cl)cc3)cc2NC(=O)N2CCCC2)ccc1OCCN1CCCC1 | 100 | 61 | 22
24 | COc1cc(NC(=O)c2c(-c3c(Cl)cccc3Cl)noc2C)c(OC)cc1Cl | 85 | 67 | 4
25 | CCCCCCCc1[nH]c2ccccc2c(=O)c1C | 97 | 96 | 48
26 | CN(C)Cc1ccc(-c2cccc(Nc3nccc(NCC(O)c4ccccc4)n3)c2)cc1 (centres undefined) | 100 | 100 | 74
27 | Br.Cc1cc(C)c(CON2C(=N)N=C(N)NC2(C)C)cc1C | 92 | 93 | 65
28 | CCCCc1cc(NCC)nc(Nc2ccc(OC)cc2)n1 | 85 | 32 | 30
29 | O=C(NCCCCCN1CCC(c2c[nH]c3ccccc23)CC1)Nc1ccc(I)c(Cl)c1 | 99 | 5 | 88
30 | Cc1ccc(C(=O)Nc2ccc(-c3nc4ccccc4[nH]3)cc2)cc1S(=O)(=O)N1CCOCC1 | 90 | 16 | 56
31 | Nc1ccc(-c2nc3cc(C4=N[C@H]5CCCC[C@H]5N4)ccc3o2)cc1[N+](=O)[O-] | 95 | 33 | 16
32 | Br.CCOc1ccc(OCCCON2C(=N)N=C(N)NC2(C)C)cc1 | 97 | 94 | 63
33 | CC1CCCN(c2ccc(NC(=O)c3cccs3)cc2[N+](=O)[O-])C1 (centres undefined) | 96 | 96 | 14
